# Experimental data: the OligoGym collection
# Target: DNAJC8
# Assay: pooled miR-30 sensor sort-seq; sequence = guide strand
# Settings: shRNA
# Further: reference of the scale not given here.
row,Sequence,sensor-assay potency score (higher = more potent)
1,TTTTTCTTGAGCTTCAATCTCT,0.129
2,TTTCTAACCATCACAATTCAGT,-0.77
3,TTGAGCTTCAATCTCTTCTTCC,0.0915
4,TTGGCTTGGAAGTTTCGCCAGC,-0.414
5,TTTCACAGTGTGTTCCACGTAT,0.15
6,TTTTTCGAAGTTAGAACCGAGT,-0.8
7,TTTCTTCATCTGTAACTTCAGG,-0.78

# Target: DNAL4
# Assay: as above
# Settings: shRNA
row,Sequence,sensor-assay potency score (higher = more potent)
1,TCTTTGATCATCTTGGCGGCGC,-0.0929
2,TATATAAATAAGACCGCTGTGT,-0.264
3,ATTGTCTCTTTGATCATCTTGG,0.417
4,ATAATCAGCCTCATCTTTCTTC,0.738
5,TTGTCTCTTTGATCATCTTGGC,-0.232
6,TAGAGGAGGTTCTTCACCTCGT,0.0799
7,TCGTGGGTGATCTCAAACCCAA,-1.47
8,TTGTTGTTGGAGAATTTCTCAC,-0.596
9,TCTCTTTGATCATCTTGGCGGC,-0.315
10,TCTGCAGTCGCTTATAATCAGC,-1.4
11,ACTTCTTGTCCATTGTCTCTTT,-0.545

# Target: DNASE2B
# Assay: as above
# Settings: shRNA
row,Sequence,sensor-assay potency score (higher = more potent)
1,TAACAAGTGTGTCTTCAGCCGT,-0.785
2,TTGGTGTGTCCATACTTTCTGC,-0.698
3,TTTTATATTGTAGACATGGTAA,-1.07
4,ATAATCATAGCCTTCTTCCGGA,0.631
5,TAGGTCTCCAATACATGTCCAG,-0.704
6,TTGAACTCTGTTCCACAGCAGT,-0.963
7,TTTAATTGCTTTTATATTGTAG,-0.233
8,TTGTATATTAGATAGGCTGTGT,0.0611
9,TATAGCTGTTGTAATGTCCTTC,0.757
10,TCTAGTTGTAGAGTCTAGGTAC,0.705
11,TTCTGTTAACAAGTGTGTCTTC,-0.13
12,TACTCTTAGAGGCATATGCTTC,-0.938

# Target: DNMT3L
# Assay: as above
# Settings: shRNA
row,Sequence,sensor-assay potency score (higher = more potent)
1,TTGAAATATTCTCTTAGGGGGA,-0.387
2,TATATTTCGCTGGTTAGCCTTG,-0.491
3,AATACTTGAAATATTCTCTTAG,0.0137
4,TTGGTACCCGTCATCGTCGTAC,-0.554
5,AACTGGAACAGGTACCAGCTGG,-0.764
6,TTCTGTTGAAAAATACTTGAAA,-0.77
7,ATGTCTTCTATATTTCGCTGGT,-0.668
8,TATGCAATAAGATCTCTGCCTG,-0.0706
9,TGGAACTGGAACAGGTACCAGC,-1.35
10,TGTGACATCAACCACATGCTTC,-0.297
